From PubChem BioAssay
Many of the other results were omitted from the sample, so hits are more common in it than they were.
MBNL1 CUG block: inhibitors of human MBNL1 binding to CUG repeat RNA; Potency, µM (titrated, usually from 57.5 µM), without a hit: top-dose activity change, negative = inhibition, usual class: inhibitors; Q9NR56; actives 0.036% (n = 280,000); TR-FRET MBNL1-His/biotin-(CUG)12 binding, 665/545 ratio; active means well fitted inhibition curve with a large enough effect in the signal ratio, with a control signal flat, not every such curve was filed as active; inconclusive means small, poorly fitted or top-dose-only effect, or effect the other way, or a change in a side signal; inactive means no such curve, though single readings can be large or run the other way; the % refers to the signal ratio; further: potency means the concentration at half of the fitted maximal effect; on the % scale 0 is the no-effect control and ±100 the full control effect
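TR-FRET readout: Ex 340 nm, 665/545 nm emission ratio, normalized to buffer-only (basal) and MBNL1-(CUG)12 controls. Complex of MBNL1-His with Biotin-(CUG)12, compounds 92 nM–58 uM, incubated 60 min at room temperature.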
Rango dissoc inh: inhibitors of RanGTP-induced Rango-importin beta complex dissociation; Potency, µM (titrated, usually from 46.1 µM), for inactives: at the highest dose activity change, negative = inhibition; Biochemical FRET Rango-importin beta, RanGTP-induced dissociation; O95149+P62826; actives 0.071% (n = 340,000); AID 540253; further: potency means the concentration at half of the fitted maximal effect; % of control where 0% means no effect; nearly all actives have a fitted effect of over 45% in size
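Rango (0.1 uM)–importin beta (0.25 uM) complex; RanGTP-RCC1 trigger; 45 min RT; CFP/YFP FRET read.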
CBFb-RUNX1 inh: inhibitors of human CBF-beta and RUNX1 interaction; AlphaScreen CBFb-His/RUNX1-biotin binding, biochemical; Potency, µM (series often up to 59.8 µM), inactives show at the top dose activity, negative = inhibition, hits mostly inhibitors; 230,000 tested, under 10 active; AID 1477; active means well fitted curve in the direction sought with a large enough effect; inconclusive means small, poorly fitted or top-dose-only effect, or effect the other way, or another doubt; inactive means no such curve, though single readings can be large or run the other way; further: % of control where 0% means no effect
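Room-temperature protein-protein interaction test with 30 nM each of His-tagged CBF-beta and biotinylated RUNX1, 15 min with compound, then 90 min with nickel plus streptavidin beads. Signal read in AlphaScreen mode.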
ClpP mod: qHTS Assay for Activators of ClpP; Potency, µM (highest dose often 57.5 µM), inactives show top-dose activity change, negative = active; AID 651965, 2013; purified B. subtilis ClpP, FRET peptide cleavage, 20 min; actives 1.9% (n = 340,000); ATP-dependent Clp protease proteolytic subunit (Bacillus subtilis (strain 168)), P80244; active means well fitted falling curve with a large enough effect; inconclusive means small, poorly fitted or top-dose-only effect; inactive means no such curve, though single readings can be large or run the other way; further: potency means the concentration at half of the fitted maximal effect; the source files actives as falling curves though it sought activators and does not explain the sign; nearly all actives have a fitted effect of over 65% in size
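Buffer: 100 mM Tris/HCl pH8, 100 mM KCl, 0.05% low protease BSA, 2.5% glycerol, 0.01% Tween-20. ClpP 10 microg/mL final; 20 min RT; delta FRET normalized to ADEP and DMSO controls.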
Rango-impB inh: inhibitors of Rango-importin beta complex formation. actives 0.031% (n = 340,000). Rango CFP/YFP FRET sensor + importin beta, 45 min. Potency, µM (series often up to 92.2 µM), for inactives: at the highest dose inhibition of complex formation. Q14974. AID 540263;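 further: potency means the concentration at half of the fitted maximal effect; 0% = DMSO wells and 100% = buffer wells lacking importin beta; nearly all actives have a fitted effect of over 15% in size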
Target sequence (Q14974 whole entry, looked up): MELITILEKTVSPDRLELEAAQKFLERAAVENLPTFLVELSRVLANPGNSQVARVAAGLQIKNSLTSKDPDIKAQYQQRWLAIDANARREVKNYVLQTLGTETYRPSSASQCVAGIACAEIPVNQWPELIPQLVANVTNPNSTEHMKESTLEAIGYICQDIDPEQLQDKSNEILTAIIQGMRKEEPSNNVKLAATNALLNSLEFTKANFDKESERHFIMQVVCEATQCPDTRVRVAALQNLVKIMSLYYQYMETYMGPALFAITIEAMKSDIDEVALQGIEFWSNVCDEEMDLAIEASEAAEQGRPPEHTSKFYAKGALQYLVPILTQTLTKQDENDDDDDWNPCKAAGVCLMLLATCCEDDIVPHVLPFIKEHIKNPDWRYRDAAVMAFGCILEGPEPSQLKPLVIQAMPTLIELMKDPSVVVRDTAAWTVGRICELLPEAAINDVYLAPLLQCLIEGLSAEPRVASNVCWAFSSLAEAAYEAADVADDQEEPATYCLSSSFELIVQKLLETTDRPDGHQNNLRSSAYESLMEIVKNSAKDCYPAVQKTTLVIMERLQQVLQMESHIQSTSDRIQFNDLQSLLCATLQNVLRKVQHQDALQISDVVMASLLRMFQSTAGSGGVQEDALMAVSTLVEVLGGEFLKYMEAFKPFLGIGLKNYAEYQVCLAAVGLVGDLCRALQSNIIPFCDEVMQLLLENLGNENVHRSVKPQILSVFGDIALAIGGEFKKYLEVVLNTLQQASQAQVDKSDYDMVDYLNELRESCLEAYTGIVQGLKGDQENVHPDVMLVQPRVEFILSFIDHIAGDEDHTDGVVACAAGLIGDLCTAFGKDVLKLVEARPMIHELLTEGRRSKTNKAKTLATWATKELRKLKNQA
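Inhibition scored from the CFP 486 nm/YFP 530 nm FRET ratio 45 min after adding 0.125 microM importin beta to 50 nM Rango biosensor preincubated 5 min with compound (room temperature, PBS with DTT, Tween-20, BSA). No-importin wells as positive control.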
Numbers without * were called inactive; ! = repeats disagree; [ ] = another dose, or the depositor's remark. Unless noted, the call rests on the fitted dose curve.

For COc1ccc2oc(C(=O)OC(C)C(=O)Nc3ccc(N4CCOCC4)cc3)c(C)c2c1 (stereo unspecified) the results were Rango dissoc inh -7.3%, ClpP mod -18.4% and Rango-impB inh -0.9%.
Cc1cccc(S(=O)(=O)c2c(N)n(/N=C/c3cccnc3)c3nc4ccccc4nc23)c1 was read as MBNL1 CUG block 2.5%, Rango dissoc inh -14.1%, CBFb-RUNX1 inh 3.8%, ClpP mod 0.2% and Rango-impB inh -3.7%.
For CCOc1ccc(C=Nc2ccc(/C=C/c3ccnc4ccccc34)cc2)cc1OCC the results were ClpP mod -5.5%.
Screening CCc1ccc(-c2cc(C)no2)cc1S(=O)(=O)Nc1ccccn1 returned MBNL1 CUG block 12.9%, Rango dissoc inh -2.9%, ClpP mod 3.4% and Rango-impB inh 0.0%.
`COc1ccc(OC)c(CCNC(=O)c2cc3cccc4c3n2CCS4)c1` gave ClpP mod 31.6µM*.
CC1CCN(C(=O)c2ccccc2SCC(=O)NCC2CCCCC2)CC1 was read as Rango dissoc inh -0.6%, ClpP mod 22.4µM* and Rango-impB inh -0.1%.
For CCCCc1cc(=O)oc2c(C)c(OCC(=O)N3CCCC3)ccc12 the results were MBNL1 CUG block 2.6%, Rango dissoc inh -0.7%, ClpP mod 12.6µM* and Rango-impB inh 3.2%.
Screening Fc1ccccc1N1CCN(Cc2nnc(-c3ccc4c(c3)OCO4)o2)CC1 returned ClpP mod 35.5µM*.
For CSc1cccc(NC(=O)CN(C)S(=O)(=O)c2ccc3c(c2)CCCN3C(C)=O)c1 the results were ClpP mod -0.1%.
Screening CCn1nc(C(=O)Nc2ccc(S(=O)(=O)Nc3ncccn3)cc2)c2ccccc2c1=O returned MBNL1 CUG block -0.8%, Rango dissoc inh 18.1%, CBFb-RUNX1 inh -1.8% and Rango-impB inh -1.3%.
For Cc1cccc(C)c1NC(=O)CSc1nc(C)c(CC(=O)c2ccc(Br)cc2)c(C)c1C#N the results were MBNL1 CUG block 49.5%, Rango dissoc inh 13.9%, CBFb-RUNX1 inh 3.0%, ClpP mod 28.2µM* and Rango-impB inh 6.0%.
For COC(=O)Cn1c(=NC(=O)c2cccc(OC)c2)sc2cc(OC)ccc21 the results were MBNL1 CUG block 18.4%, Rango dissoc inh 10.0%, CBFb-RUNX1 inh 10.7%, ClpP mod 25.1µM* and Rango-impB inh 2.6%.
`COc1cc2c(cc1OC)-c1cc(NC3CCCCCC3)nc(=O)n1CC2` gave MBNL1 CUG block -3.0%, Rango dissoc inh 6.7%, CBFb-RUNX1 inh 3.0%, ClpP mod 25.1µM* and Rango-impB inh -0.1%.
Screening Cc1cc(N2CCCCC2)nc2ccc(NC(=O)c3cccc(F)c3)cc12 returned ClpP mod -5.3%.
`CCOc1ccc(NC(=O)Cn2cnc3c(oc4ccccc43)c2=O)cc1` gave ClpP mod -1.7%.
CCOc1cc2oc(=O)c3c(c2cc1Cl)CCC3 was read as MBNL1 CUG block -4.1%, Rango dissoc inh -4.8%, CBFb-RUNX1 inh 12.6%, ClpP mod -24.8% and Rango-impB inh -2.4%.
Screening Cc1ccc(NC(=O)CN2C(=O)COc3ccc(S(=O)(=O)N4CCCCC4)cc32)cc1N(C)C returned ClpP mod -0.6%.
COCCNC(=O)C(=O)N/N=C(\C)CC(=O)Nc1ccc(Cl)cc1Cl was read as Rango dissoc inh -4.8%, CBFb-RUNX1 inh -10.3%, ClpP mod 28.2µM* and Rango-impB inh inconclusive.
